Laboratory results as given in PubChem BioAssay (NCI).
The panel holds about 83,000 compounds, 20% with a hit somewhere; the sample as a whole holds those more often.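 Growth was measured after 48 h exposure to one concentration of compound in 96-well plates. Values under 10 count as active.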 The source made the active and inactive calls.

Columns and labels:
Assay in all cases: NCI-60 one-dose screen, 48 h (100 = growth as untreated, 0 = no growth, -100 = all killed)
Conditions in all cases: 10 µM unless noted
NCI-H23 lung = tested on: NCI-H23 lung
NCI-H226 lung = tested on: NCI-H226 lung
NCI-H322M lung = tested on: NCI-H322M lung
HOP-62 NSCLC = tested on: HOP-62 NSCLC
NCI-H460 lung = tested on: NCI-H460 lung
NCI-H522 lung = tested on: NCI-H522 lung
A549/ATCC NSCLC = tested on: A549/ATCC NSCLC
786-0 renal = tested on: 786-0 renal
COLO 205 colon = tested on: COLO 205 colon
DU-145 prostate = tested on: DU-145 prostate
K-562 leukemia = tested on: K-562 leukemia
MALME-3M melanoma = tested on: MALME-3M melanoma
MDA-MB-231 breast = tested on: MDA-MB-231 breast
RXF 393 renal = tested on: RXF 393 renal
SF-268 CNS = tested on: SF-268 CNS
SF-295 CNS = tested on: SF-295 CNS
SF-539 CNS = tested on: SF-539 CNS
UACC-257 melanoma = tested on: UACC-257 melanoma
M14 melanoma = tested on: M14 melanoma
HOP-92 NSCLC = tested on: HOP-92 NSCLC

Measured: growth

O=C1COCCN1c1ccc(NCc2cn(C(=O)c3ccc(Cl)cc3)c3ccccc23)cc1
active: NCI-H226 lung -61.1% | RXF 393 renal 8.91%
inactive: NCI-H23 lung 54.5% | NCI-H322M lung 95.1% | HOP-62 NSCLC 60.2% | NCI-H460 lung 14.9% | NCI-H522 lung 65.6% | A549/ATCC NSCLC 46.9% | 786-0 renal 65.8% | COLO 205 colon 29.3% | DU-145 prostate 84.2% | K-562 leukemia 28.3% | MALME-3M melanoma 78.1% | MDA-MB-231 breast 118% | SF-268 CNS 98% | SF-295 CNS 47.2% | SF-539 CNS 93.4% | UACC-257 melanoma 33.6% | M14 melanoma 74.1%

CCCCCCNC(=O)Oc1ccc(/C(=C(\C)c2ccc(Cl)cc2)c2ccc(OCCN3CCCCC3)cc2)cc1
inactive: NCI-H23 lung 48.5% | NCI-H226 lung 91.2% | NCI-H322M lung 84.9% | HOP-62 NSCLC 68.5% | HOP-92 NSCLC 47.6% | NCI-H522 lung 69.1% | A549/ATCC NSCLC 48.9% | 786-0 renal 23.7% | DU-145 prostate 69.3% | MALME-3M melanoma 31.6% | MDA-MB-231 breast 53.4% | RXF 393 renal 24.1% | SF-268 CNS 56.6% | SF-295 CNS 48.2% | SF-539 CNS 42.5% | UACC-257 melanoma 18.6%
active: COLO 205 colon -35.8% | K-562 leukemia 1.22% | M14 melanoma -33.5%

CC(=O)CC(c1ccccc1)c1c(C)[nH]c2ccccc12 (configuration not stated)
inactive: NCI-H23 lung 81.9% | NCI-H226 lung 89.7% | NCI-H322M lung 100% | HOP-62 NSCLC 93.1% | NCI-H460 lung 106% | NCI-H522 lung 94.4% | A549/ATCC NSCLC 99.5% | 786-0 renal 104% | COLO 205 colon 107% | DU-145 prostate 110% | K-562 leukemia 87.2% | MALME-3M melanoma 100% | MDA-MB-231 breast 103% | RXF 393 renal 104% | SF-268 CNS 94.8% | SF-295 CNS 102% | SF-539 CNS 93.4% | UACC-257 melanoma 94.8% | M14 melanoma 94.4%

C#C[C@]1(O)CC[C@H]2[C@@H]3CC=C4c5sc(Nc6ccccc6)nc5CC[C@]4(C)[C@H]3CC[C@@]21C
inactive: NCI-H23 lung 39.1% | NCI-H226 lung 62.7% | NCI-H322M lung 48% | HOP-62 NSCLC 35.5% | NCI-H460 lung 20.5% | NCI-H522 lung 43.3% | A549/ATCC NSCLC 52.9% | COLO 205 colon 10.1% | DU-145 prostate 16.2% | MALME-3M melanoma 25.8% | MDA-MB-231 breast 27.7% | SF-268 CNS 24.3% | UACC-257 melanoma 30.4%
active: 786-0 renal -36.5% | K-562 leukemia 9.63% | RXF 393 renal -53.1% | SF-295 CNS -56.4% | SF-539 CNS -51.1% | M14 melanoma 2.55%

OC(COc1ccccc1Cl)CN1CCN(c2cccc(Cl)c2)CC1 (configuration not stated)
inactive: NCI-H23 lung 100% | NCI-H226 lung 96.5% | NCI-H322M lung 108% | HOP-62 NSCLC 119% | NCI-H460 lung 121% | NCI-H522 lung 88.5% | A549/ATCC NSCLC 101% | 786-0 renal 98.3% | COLO 205 colon 101% | DU-145 prostate 114% | K-562 leukemia 108% | MALME-3M melanoma 107% | MDA-MB-231 breast 89.3% | RXF 393 renal 118% | SF-268 CNS 105% | SF-295 CNS 105% | SF-539 CNS 101% | UACC-257 melanoma 93.4% | M14 melanoma 98.1%

Oc1ccc(Cl)cc1Cc1cc(Cl)cc(Cl)c1O
inactive: NCI-H226 lung 90.1% | NCI-H322M lung 29.9% | HOP-62 NSCLC 22.9% | NCI-H460 lung 20.9% | NCI-H522 lung 38.9% | A549/ATCC NSCLC 46.8% | 786-0 renal 59.5% | COLO 205 colon 114% | DU-145 prostate 33.2% | MDA-MB-231 breast 69.2% | RXF 393 renal 74% | SF-268 CNS 42.3% | SF-539 CNS 19.8% | UACC-257 melanoma 74.1% | M14 melanoma 65.9%
active: NCI-H23 lung 9.44% | K-562 leukemia 5.3% | MALME-3M melanoma -19.5% | SF-295 CNS -15.1%

COc1ccc(-c2cnc3ccccc3n2)cc1
inactive: NCI-H23 lung 93.2% | NCI-H226 lung 82.7% | NCI-H322M lung 95.2% | HOP-62 NSCLC 87.9% | NCI-H460 lung 101% | NCI-H522 lung 80.2% | A549/ATCC NSCLC 94.6% | 786-0 renal 95.4% | COLO 205 colon 104% | DU-145 prostate 106% | K-562 leukemia 97.5% | MALME-3M melanoma 103% | MDA-MB-231 breast 92.7% | RXF 393 renal 108% | SF-268 CNS 94.6% | SF-295 CNS 98.8% | SF-539 CNS 90.6% | UACC-257 melanoma 104% | M14 melanoma 100%

Cc1ccc(-c2nc(N3CCN(C(=O)Nc4ccc(Cl)c(C(F)(F)F)c4)CC3)c3ccccc3n2)cc1
inactive: NCI-H23 lung 78.1% | NCI-H226 lung 78.7% | NCI-H322M lung 64.3% | HOP-62 NSCLC 79.2% | NCI-H460 lung 81.1% | NCI-H522 lung 69.9% | A549/ATCC NSCLC 64% | 786-0 renal 81.3% | COLO 205 colon 89.6% | DU-145 prostate 86.6% | K-562 leukemia 44.9% | MALME-3M melanoma 105% | MDA-MB-231 breast 61.3% | RXF 393 renal 68% | SF-268 CNS 58.1% | SF-295 CNS 78.2% | SF-539 CNS 87% | UACC-257 melanoma 90.1% | M14 melanoma 73.8%
